Bioassay records as filed in PubChem.
Pf growth 96h: P. falciparum growth inhibition at 96 hour, primary screen for plastid delayed-death inhibitors; P. falciparum luciferase reporter growth, 96 h; Potency, µM (doses to about 28.7 µM), for inactives: top-dose activity change, negative = inhibition, actives largely listed as inhibitors; 320,000 compounds, 6.9% hits; also: potency is read from the fitted curve at half-maximal effect
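Readout is luminescence from an integrated firefly luciferase in P. falciparum. Red cells, 2% hematocrit and 0.05% parasitemia final, were cultured with compound through two parasite generations (96 hours) at 37 C, 5% CO2.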
HCMV inh: blocks human cytomegalovirus replication; HFF cells, HCMV-luciferase reporter, 72 h; stronger effect = lower value; activity change, negative = inhibition, % at 57.5 µM; 410,000 compounds, 4.5% hits; in the data active = activity change below about -60%; inconclusive = no clear call, values can overlap the other calls; inactive = above about -39%
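Two compound doses tested in HFFs infected with HCMV-luciferase, MOI 1 PFU/cell, 72 h at 37C. Lysate luminescence read with OneGlo; data normalized against buffer-only and 10uM Salinomycin inhibitor controls.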
HCV inhibitor: blocks hepatitis C virus | 340,000 compounds, 3.4% hits | AID 651820 | Potency, µM (top dose mostly 41.8 µM), for the others: top-dose activity change, negative = inhibition, most hits filed as inhibitors | Huh7.5.1 HCVcc-Cre infection, luciferase reporter, 44 h; also: potency is read from the fitted curve at half-maximal effect
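Whole-lifecycle infectious HCVcc-Cre system; cells 1,000/well, compound then virus (~0.5 moi) added 4 h after plating, 44 h culture. Luciferase read 15 sec following 15 min substrate incubation, room temp.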
Pf growth 48h: P. falciparum growth inhibition at 48 hours (one generation); P. falciparum luciferase growth in erythrocytes, 48 h; Potency, µM (titrated, usually from 28.7 µM), inactives show top-dose activity change, negative = inhibition, actives largely listed as inhibitors; 310,000 compounds, 5.9% hits; AID 504832; also: potency is read from the fitted curve at half-maximal effect
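Firefly luciferase activity from engineered P. falciparum reports growth; inhibitors lower the luminescent signal. Cultures contained 2% hematocrit erythrocytes at 0.1% final parasitemia.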
The depositor's hits bear a star. Hits are enriched below; roughly 13% of the tested compounds scored in any of these assays. Unless noted, calls follow the shape of the dose curve; as a rule, active = well fitted inhibition curve with a large enough effect; inconclusive = small, poorly fitted or top-dose-only effect, or another doubt; inactive = no such curve, though single readings can be large or run the other way. % is scaled to controls: 0 for no effect and ±100 for the full control effect.

Results for O=C(Nc1ccc2c(c1)OCCO2)c1cccs1 ?
Pf growth 96h: 2.62µM*; HCMV inh: 39.9; HCV inhibitor: 2.2%; Pf growth 48h: 97.5%

How did CCOC(=O)c1c(NC(=O)CSc2nc3ccc(C)cc3[nH]2)sc2c1CC(C)(C)NC2(C)C do in these assays?
Pf growth 96h: 4.65µM*; HCMV inh: -19.7; HCV inhibitor: 6.31µM*; Pf growth 48h: 4.65µM*

How did O=[As](O)(O)c1ccc(N=Nc2ccc(O)cc2)cc1 do in these assays?
Pf growth 96h: 2.94µM*; HCMV inh: -79.8*; HCV inhibitor: -23.5%; Pf growth 48h: inconclusive

How did COc1cccc(C(=O)Nc2ccccc2C(=O)OCc2cc(=O)n3nc(C4CC4)sc3n2)c1 do in these assays?
HCMV inh: 8.6

Results for Cc1cccc(N(CC(=O)NCCSCc2ccco2)S(=O)(=O)c2ccccc2)c1 ?
Pf growth 96h: inconclusive; HCMV inh: -28.7; HCV inhibitor: inconclusive; Pf growth 48h: inconclusive

Results for S=C(S)OC1CC2CC1C1CCCC21 (configuration not stated) ?
HCMV inh: -60.3*; HCV inhibitor: 45.6%

How did Cc1c(-c2nnc(-c3ccc(C(F)(F)F)cc3)o2)cnn1-c1ccccc1 do in these assays?
Pf growth 96h: 38.9%; HCMV inh: -16.5; HCV inhibitor: 6.4%

Results for O=C(CCl)Nc1ccc2c(c1)OCO2 ?
Pf growth 96h: 14.7µM*; HCMV inh: -61.4*; HCV inhibitor: inconclusive; Pf growth 48h: inconclusive

Results for CNC(=O)c1cnc2sc(N3CCC(C)CC3)nn2c1=O ?
HCMV inh: 89.9

How did COc1ccccc1/C=N/NC(=O)CSc1cc(C)nc2ccccc12 do in these assays?
Pf growth 96h: inconclusive; HCMV inh: -81.5*; HCV inhibitor: -27.9%; Pf growth 48h: 12.2%

What do the screens show for `COc1cccc(-n2cc(C(=O)NCc3ccc(C)cc3)c3ccccc3c2=O)c1`?
HCMV inh: -34.7

Results for COCCCNC(=S)N1CCN(c2nc(-c3ccc(F)cc3)cs2)CC1 ?
Pf growth 96h: inconclusive; HCMV inh: -84.9*; HCV inhibitor: 10µM*; Pf growth 48h: inconclusive

Results for Cc1cc(NCCc2c[nH]c3ccccc23)ccc1Nc1cccnc1 ?
HCMV inh: -86.7*

How did COc1ccc(S(=O)(=O)N2CCC(C(=O)N3CCN(c4ccccc4OC)CC3)CC2)cc1 do in these assays?
Pf growth 96h: -5.1%; HCMV inh: 58.3; HCV inhibitor: inconclusive; Pf growth 48h: 13.1µM*

Results for CCOc1ccc(N2CC(NC(=O)C3CCCCC3)CC2=O)cc1 (configuration not stated) ?
HCMV inh: -6.0

How did CC[n+]1c(C)cc(C)n1-c1ccccc1 do in these assays?
Pf growth 96h: 8.28µM*; HCMV inh: -3.8; HCV inhibitor: 4.2%; Pf growth 48h: inconclusive

What do the screens show for `CCN(CC)C(=O)c1sc2c(c1C)c(=O)n(-c1ccc(C)c(C)c1)c(=O)n2CC(=O)Nc1ccc(OC)cc1OC`?
HCMV inh: -3.4

What do the screens show for `O=C(Nc1ccc2c(c1)OCO2)c1ccc2sc([C@@H]3O[C@H](CO)[C@H](O)[C@H](O)[C@H]3O)nc2c1`?
HCMV inh: 23.5

How did COc1ccc(N2CCN(C(=O)CCNC(=O)c3ccc(C(C)(C)C)cc3)CC2)cc1 do in these assays?
Pf growth 96h: inconclusive; HCMV inh: -38.0; HCV inhibitor: inconclusive; Pf growth 48h: 10.4µM*

How did CC(=NCCc1ccccc1)c1c(O)[nH]c(=O)[nH]c1=O do in these assays?
Pf growth 96h: 12.0%; HCMV inh: 5.9; HCV inhibitor: 2.5%; Pf growth 48h: 32.5%

How did COc1ccc(-n2c(=O)c3c4c(sc3n(Cc3c(F)cccc3Cl)c2=O)CN(C(C)=O)CC4)cc1OC do in these assays?
HCMV inh: 9.0

How did COc1ccc2cc(CN(CCc3ccccc3)Cc3nnnn3Cc3ccco3)c(=O)[nH]c2c1 do in these assays?
Pf growth 96h: 8.3%; HCMV inh: inconclusive; HCV inhibitor: -6.1%; Pf growth 48h: 6.57µM*

Results for C=CCn1c(O)c(C(C)=Nc2ccc(N(C)C)cc2)c(=O)[nH]c1=O ?
HCMV inh: 113.4; HCV inhibitor: inconclusive; Pf growth 48h: 11.7µM*
